{"source": "paper PMC5892938", "about": "“SARNAclust: Semi-automatic detection of RNA protein binding motifs from immunoprecipitation data”", "note": "In all, about 11,000 sequences were measured (“log2 fold change”: median about 0.00022, highest 2% from about 0.34 on). This is one part of the list."}
{"target": "GST-SBP-SLBP (stem-loop binding protein) (Homo sapiens, UniProt Q14493 1-270)", "assay": "targeted RNA Bind-n-Seq; RBNS binding buffer: 25 mM Tris pH 7.5, 150 mM KCl, 3 mM MgCl2, 0.1% Tween, 0.5 mg/mL BSA, 1 mM DTT; 27 nM protein, 750 pM RNA pool; temperature not stated; high values mean tight binding", "settings": "protein: recombinant; tags: N-terminal GST and SBP (pGEX6P1-SBP); structured_RNA", "procedure,_shortened": "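The GST-SBP-tagged protein was expressed in Rosetta(DE3) pLysS E. coli, glutathione-purified and incubated at 27 nM with 750 pM of a designed, T7-transcribed RNA oligo pool in RBNS binding buffer. Bound RNA was reverse transcribed with a 10-nucleotide barcoded primer, PCR-amplified and sequenced on a MiSeq with 200-cycle paired-end reads. Reads were joined with FLASH, aligned with HISAT2 and collapsed by barcode. The binding signal is the DEseq log2 fold change of read counts per sequence.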", "units": {"binding signal": "log2 fold change"}}
{"sequence": "GGUCACGUCUCAAUCAACUCUCAAGAGGGGGGGAAAACCCCUUUGCCCUCCAAAUCAACAGCUCGCAGUCAAG", "binding signal": "0.327 ± 0.445"}
{"sequence": "GGUCACGUCUCAAUCAACUCCAAAGAGGGGGGGAAAACCCCUUUGCCCUCAUUCUCAACAGCUCGCAGUCAAG", "binding signal": "0.342 ± 0.438"}
{"sequence": "GGUCACGUCUCAAUCAACUCCAAAGAGGGGGGGAAAACCCCUUUGCCCUCAAUAUCAACAGCUCGCAGUCAAG", "binding signal": "0.359 ± 0.439"}
{"sequence": "GGUCACGUCUCAAUCAACUCCAAAGAGGGGGGGAAAACCCCUUUGCCCUCGAAAUCAACAGCUCGCAGUCAAG", "binding signal": "0.347 ± 0.378"}
{"sequence": "GGUCACGUCUCAAUCAACUCCAAAGAGGGGGGGAAAACCCCUUUGCCCUCCAAUUCAACAGCUCGCAGUCAAG", "binding signal": "0.304 ± 0.412"}
{"sequence": "GGUCACGUCUCAAUCAACUCUCUCGAGGGGGGGAAAACCCCUUUGCCCUCAAAAUCAACAGCUCGCAGUCAAG", "binding signal": "0.354 ± 0.38"}
{"sequence": "GGUCACGUCUCAAUCAACUCACAAGAGGGGGGGAAAACCCCUUUGCCCUCAUCCUCAACAGCUCGCAGUCAAG", "binding signal": "0.34 ± 0.422"}
{"sequence": "GGUCACGUCUCAAUCAACUCUCUCGAGGGGGGGAAAACCCCUUUGCCCUCAACAUCAACAGCUCGCAGUCAAG", "binding signal": "0.307 ± 0.399"}
{"sequence": "GGUCACGUCUCAAUCAACUCUCUAGAGGGGGGGAAAACCCCUUUGCCCUCGAAAUCAACAGCUCGCAGUCAAG", "binding signal": "0.342 ± 0.443"}
{"sequence": "GGUCACGUCUCAAUCAACUCUCUAGAGGGGGGGAAAACCCCUUUGCCCUCAUCCUCAACAGCUCGCAGUCAAG", "binding signal": "0.441 ± 0.424"}
{"sequence": "GGUCACGUCUCAAUCAACUCUCUAGAGGGGGGGAAAACCCCUUUGCCCUCGUCAUCAACAGCUCGCAGUCAAG", "binding signal": "0.374 ± 0.381"}
{"sequence": "GGUCACGUCUCAAUCAACUCAUUCGAGGGGGGGAAAACCCCUUUGCCCUCAUCAUCAACAGCUCGCAGUCAAG", "binding signal": "0.363 ± 0.407"}
{"sequence": "GGUCACGUCUCAAUCAACUCUCUAGAGGGGGGGAAAACCCCUUUGCCCUCCGUUUCAACAGCUCGCAGUCAAG", "binding signal": "0.354 ± 0.438"}
{"sequence": "GGUCACGUCUCAAUCAACUCCUAAGAGGGGGGGAAAACCCCUUUACCCUCACUAUCAACAGCUCGCAGUCAAG", "binding signal": "0.433 ± 0.43"}
{"sequence": "GGUCACGUCUCAAUCAACUCCUAAGAGGGGGGGAAAACCCCUUUACCCUCAAUCUCAACAGCUCGCAGUCAAG", "binding signal": "0.429 ± 0.444"}
{"sequence": "GGUCACGUCUCAAUCAACUCCUAAGAGGGGGGGAAAACCCCUUUACCCUCGUCCUCAACAGCUCGCAGUCAAG", "binding signal": "0.382 ± 0.439"}
{"sequence": "GGUCACGUCUCAAUCAACUCCUAAGAGGGGGGGAAAACCCCUUUACCCUCCGCAUCAACAGCUCGCAGUCAAG", "binding signal": "0.313 ± 0.425"}
{"sequence": "GGUCACGUCUCAAUCAACUCUAUAGAGGGGGGGAAAACCCCUUUGCCCUCGAAUUCAACAGCUCGCAGUCAAG", "binding signal": "0.377 ± 0.432"}
{"sequence": "GGUCACGUCUCAAUCAACUCUUUAGAGGGGGGGAAAACCCCUUUGCCCUCAACUUCAACAGCUCGCAGUCAAG", "binding signal": "0.318 ± 0.415"}
{"sequence": "GGUCACGUCUCAAUCAACUCUUUAGAGGGGGGGAAAACCCCUUUGCCCUCGAAUUCAACAGCUCGCAGUCAAG", "binding signal": "0.388 ± 0.441"}
{"sequence": "GGUCACGUCUCAAUCAACUCCUUAGAGGGGGGGAAAACCCCUUUGCCCUCGAAUUCAACAGCUCGCAGUCAAG", "binding signal": "0.379 ± 0.448"}
{"sequence": "GGUCACGUCUCAAUCAACUCUCACGAGGGGGGGAAAACCCCUUUGCCCUCAAUUUCAACAGCUCGCAGUCAAG", "binding signal": "0.305 ± 0.454"}
{"sequence": "GGUCACGUCUCAAUCAACUCAUAAGAGGGGGGGAAAACCCCUUUGCCCUCAAUCUCAACAGCUCGCAGUCAAG", "binding signal": "0.373 ± 0.408"}
{"sequence": "GGUCACGUCUCAAUCAACUCUCAAGAGGGGGGGAAAACCCCUUUGCCCUCGUAAUCAACAGCUCGCAGUCAAG", "binding signal": "0.452 ± 0.411"}
{"sequence": "GGUCACGUCUCAAUCAACUCUCACGAGGGGGGGAAAACCCCUUUGCCCUCACUUUCAACAGCUCGCAGUCAAG", "binding signal": "0.351 ± 0.41"}
{"sequence": "GGUCACGUCUCAAUCAACUCAAAAGAGGGGGGGAAAACCCCUUUGCCCUCACUUUCAACAGCUCGCAGUCAAG", "binding signal": "0.573 ± 0.412"}
{"sequence": "GGUCACGUCUCAAUCAACUCAAAAGAGGGGGGGAAAACCCCUUUGCCCUCACAAUCAACAGCUCGCAGUCAAG", "binding signal": "0.31 ± 0.383"}
{"sequence": "GGUCACGUCUCAAUCAACUCUCAAGAGGGGGGGAAAACCCCUUUGCCCUCAACAUCAACAGCUCGCAGUCAAG", "binding signal": "0.531 ± 0.415"}
{"sequence": "GGUCACGUCUCAAUCAACUCACACGAGGGGGGGAAAACCCCUUUGCCCUCAACAUCAACAGCUCGCAGUCAAG", "binding signal": "0.529 ± 0.425"}
{"sequence": "GGUCACGUCUCAAUCAACUCUCAAGAGGGGGGGAAAACCCCUUUGCCCUCACUUUCAACAGCUCGCAGUCAAG", "binding signal": "0.453 ± 0.436"}
{"sequence": "GGUCACGUCUCAAUCAACUCUCAAGAGGGGGGGAAAACCCCUUUGCCCUCCAUGUCAACAGCUCGCAGUCAAG", "binding signal": "0.411 ± 0.415"}
{"sequence": "GGUCACGUCUCAAUCAACUCAAUCGAGGGGGGGAAAACCCCUUUGCCCUCACUUUCAACAGCUCGCAGUCAAG", "binding signal": "0.594 ± 0.435"}
{"sequence": "GGUCACGUCUCAAUCAACUCUAAAGAGGGGGGGAAAACCCCUUUGCCCUCACUAUCAACAGCUCGCAGUCAAG", "binding signal": "0.331 ± 0.434"}
{"sequence": "GGUCACGUCUCAAUCAACUCCUAAGAGGGGGGGAAAACCCCUUUGCCCUCAUUCUCAACAGCUCGCAGUCAAG", "binding signal": "0.335 ± 0.447"}
{"sequence": "GGUCACGUCUCAAUCAACUCCUAAGAGGGGGGGAAAACCCCUUUGCCCUCACUUUCAACAGCUCGCAGUCAAG", "binding signal": "0.38 ± 0.429"}
{"sequence": "GGUCACGUCUCAAUCAACUCCUAAGAGGGGGGGAAAACCCCUUUGCCCUCACCGUCAACAGCUCGCAGUCAAG", "binding signal": "0.325 ± 0.438"}
